Reference: PubChem BioAssay
The source made the active and inactive calls.

Key:
[1] = optical density shifts of acrAB sulA E. coli – strain DRC41, OD650, 48 h, E. coli filamentation inducer project, primary screen (AID 1152); details: higher = more signal, called active from +8 up or from −8 down;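 note: E. coli MC1000 strain DRC41 lacking acrAB efflux pump and sulA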
[2] = probe aLefty1 binding on compound microarray – biochemical, small-molecule microarray, 635/667 nm fluorescence, primary screen (AID 1153); details: higher = more signal;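 note: score merges spot fluorescence with signal-to-noise ratio from the scanned slide images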
[3] = plasmodial surface anion channel blockers, osmotic lysis – cell-based, P. falciparum Indochina, OD700, 1 h, primary screen (AID 1154); details: P. falciparum Indochina infected RBC osmotic lysis, higher = more signal, called active from +8 up or from −8 down
[4] = plasmodial surface anion channel blockers, osmotic lysis – cell-based, P. falciparum Indochina, OD700, 2 h, primary screen (AID 1155);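 note: lysis reports solute entry through the parasite surface anion channel PSAC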; details: P. falciparum Indochina infected erythrocytes, higher = more signal, called active from +8 up or from −8 down
[5] = changes in parasitized red cell lysis, either direction – P. falciparum Indochina, OD700, 3 h, PSAC antagonist project, primary screen (AID 1156); details: P. falciparum-infected erythrocytes, osmotic lysis, higher = more signal, called active from +8 up or from −8 down
[6] = plasmodial surface anion channel blockers, osmotic lysis – cell-based, P. falciparum Indochina, OD700, 18 h, primary screen (AID 1157); details: P. falciparum Indochina infected erythrocytes, osmotic lysis OD700, 18 h; higher = more signal, called active from +8 up or from −8 down
[7] = S6 kinase pathway phospho-S6 level changes – cell-based, A549, cytoblot, luminescence, serum-stimulated, primary screen (AID 1158); details: 5 h, higher = more signal;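 note: serum-stimulated A549 lung adenocarcinoma cells; signal is phosphorylated S6 detected by cytoblot immunostaining with HRP secondary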
[8] = target: NADPH oxidase 2 (Homo sapiens) (UniProt P04839); experiment: compounds shifting NOX2 Amplex Red fluorescence – cell-based, HEK293-NOX2, PMA-stimulated, NOX inhibitor project, primary screen (AID 1159); details: 45 min, higher = more signal, called active from +8 up or from −8 down; note: test concentration not given here
[9] = target: NADPH oxidase 4 (Homo sapiens) (UniProt Q9NPH5); experiment: compounds shifting NOX4 Amplex Red fluorescence – cell-based, HEK293-NOX4, tetracycline-induced, NOX inhibitor project, primary screen (AID 1160); details: HEK293-NOX4, Amplex Red H2O2 fluorescence, 45 min; higher = more signal, called active from +8 up or from −8 down
[10] = target: NADPH oxidase 5 (Homo sapiens) (UniProt Q96PH1); experiment: compounds shifting NOX5 Amplex Red fluorescence – cell-based, HEK293-NOX5, NOX inhibitor project, primary screen (AID 1161); details: HEK293-NOX5, ionomycin, 45 min, higher = more signal
Sequence of NADPH oxidase 5 (Homo sapiens) (Q96PH1 whole entry, looked up): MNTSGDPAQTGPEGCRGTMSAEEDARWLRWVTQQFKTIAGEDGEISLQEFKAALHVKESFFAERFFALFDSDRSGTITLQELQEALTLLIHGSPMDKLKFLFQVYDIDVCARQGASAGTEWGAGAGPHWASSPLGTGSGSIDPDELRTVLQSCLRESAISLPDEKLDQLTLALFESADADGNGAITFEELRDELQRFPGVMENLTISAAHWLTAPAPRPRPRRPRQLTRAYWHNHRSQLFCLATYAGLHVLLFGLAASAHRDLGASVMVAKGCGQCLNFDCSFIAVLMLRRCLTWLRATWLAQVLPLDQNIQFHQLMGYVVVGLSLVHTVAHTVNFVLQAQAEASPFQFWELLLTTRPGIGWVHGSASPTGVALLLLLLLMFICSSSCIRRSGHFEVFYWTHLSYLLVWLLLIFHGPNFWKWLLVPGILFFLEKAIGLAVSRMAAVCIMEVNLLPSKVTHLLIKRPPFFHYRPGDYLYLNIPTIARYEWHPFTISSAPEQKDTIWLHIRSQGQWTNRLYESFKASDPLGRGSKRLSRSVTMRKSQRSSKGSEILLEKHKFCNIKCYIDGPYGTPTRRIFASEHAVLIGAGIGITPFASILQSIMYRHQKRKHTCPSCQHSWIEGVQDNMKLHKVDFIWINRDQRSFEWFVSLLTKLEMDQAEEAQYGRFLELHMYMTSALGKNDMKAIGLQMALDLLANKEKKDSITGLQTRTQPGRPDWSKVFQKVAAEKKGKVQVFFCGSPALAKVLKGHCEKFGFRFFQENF

Sequence of NADPH oxidase 4 (Homo sapiens) (Q9NPH5 whole entry, looked up): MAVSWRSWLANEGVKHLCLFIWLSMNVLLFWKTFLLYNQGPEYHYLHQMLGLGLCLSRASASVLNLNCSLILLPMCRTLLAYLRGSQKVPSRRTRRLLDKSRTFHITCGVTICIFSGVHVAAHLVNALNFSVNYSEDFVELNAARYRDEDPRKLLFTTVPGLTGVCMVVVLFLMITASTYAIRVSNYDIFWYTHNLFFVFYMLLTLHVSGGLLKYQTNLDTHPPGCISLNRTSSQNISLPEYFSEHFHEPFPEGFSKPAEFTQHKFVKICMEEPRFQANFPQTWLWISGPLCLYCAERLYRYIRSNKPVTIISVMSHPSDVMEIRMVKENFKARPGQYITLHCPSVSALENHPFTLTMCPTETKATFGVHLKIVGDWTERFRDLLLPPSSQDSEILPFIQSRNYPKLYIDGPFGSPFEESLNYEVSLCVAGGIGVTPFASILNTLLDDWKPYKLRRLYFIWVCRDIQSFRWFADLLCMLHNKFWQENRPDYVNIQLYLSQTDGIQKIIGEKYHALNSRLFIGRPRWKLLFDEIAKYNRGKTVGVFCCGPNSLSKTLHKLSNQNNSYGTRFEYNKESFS
Sequence of NADPH oxidase 2 (Homo sapiens) (P04839 whole entry, looked up): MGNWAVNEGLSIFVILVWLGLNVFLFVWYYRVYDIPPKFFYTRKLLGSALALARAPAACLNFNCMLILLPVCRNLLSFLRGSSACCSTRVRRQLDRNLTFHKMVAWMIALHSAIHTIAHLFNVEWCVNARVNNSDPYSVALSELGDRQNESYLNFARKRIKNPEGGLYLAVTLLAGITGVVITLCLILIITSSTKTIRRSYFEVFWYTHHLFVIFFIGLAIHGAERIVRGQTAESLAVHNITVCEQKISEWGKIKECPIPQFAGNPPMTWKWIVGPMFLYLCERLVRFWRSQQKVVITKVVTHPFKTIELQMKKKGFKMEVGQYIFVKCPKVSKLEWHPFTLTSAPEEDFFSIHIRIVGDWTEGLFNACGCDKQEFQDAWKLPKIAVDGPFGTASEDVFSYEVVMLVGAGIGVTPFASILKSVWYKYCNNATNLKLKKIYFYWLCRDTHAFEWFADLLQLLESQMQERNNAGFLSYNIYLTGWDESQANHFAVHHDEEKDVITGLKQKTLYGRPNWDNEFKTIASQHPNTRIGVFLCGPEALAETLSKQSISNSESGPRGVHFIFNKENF

Row | SMILES | z-score [1] | composite z-score [2] | z-score [3] | z-score [4] | z-score [5] | z-score [6] | z-score [7] | z-score [8] | z-score [9] | z-score [10]
1 | COC(=O)C(CC#Cc1ccc2c(c1)[C@]1(C(=O)N2)[C@H](C(=O)N2CCN(c3ncccn3)CC2)[C@H]2C(=O)O[C@H](c3ccccc3)[C@H](c3ccccc3)N2[C@@H]1c1ccc(O)cc1)C(=O)OC | -0.442 (inactive) | 1.93 | 1.85 (inactive) | 0.89 (inactive) | 0.804 (inactive) | 0.0729 (inactive) | -0.339 | 1.52 (inactive) | -0.566 (inactive) | 0.665
2 | COC(=O)[C@@]1(Cc2ccccc2)[C@H]2c3cc(C(=O)N(C)C)n(Cc4ccc(Cl)c(C(F)(F)F)c4)c3C[C@H]2CN1C(=O)c1ccccc1 | -2.34 (inactive) | 0.936 | 2.46 (inactive) | 0.943 (inactive) | 0.453 (inactive) | 1.18 (inactive) | -0.114 | 0.0852 (inactive) | -0.895 (inactive) | -1.92
3 | Cc1ccc(S[C@]2(C(=O)NCc3ccccc3)CC(=O)N(Cc3ccccc3Cl)[C@@H]2c2ccc(CO)cc2)cc1 | -0.71 (inactive) | -0.0536 | 3.22 (inactive) | 0.328 (inactive) | 2.98 (inactive) | 0.254 (inactive) | -0.121 | -0.703 (inactive) | -0.666 (inactive) | -0.778
4 | CC[C@@H](O[Si](C#C[Si](C(C)C)(C(C)C)C(C)C)(C(C)C)C(C)C)c1cn([C@H](C)c2ccccc2)nn1 | 0.854 (inactive) | -0.0601 | 0.4 (inactive) | 0.209 (inactive) | -0.969 (inactive) | 0.582 (inactive) | -0.711 | -0.0103 (inactive) | -0.507 (inactive) | 0.0572
5 | COCCOC(=O)N1C(=O)[C@@]2(c3cc(C#CCCO)ccc31)[C@H](C(=O)N1CCN(c3ncccn3)CC1)[C@H]1C(=O)O[C@H](c3ccccc3)[C@H](c3ccccc3)N1[C@@H]2c1ccc(OCCO)cc1 | -0.862 (inactive) | 0.197 | 11.4 (active) | 3.12 (inactive) | 0.72 (inactive) | 1.39 (inactive) | -0.633 | 1.45 (inactive) | 0.709 (inactive) | 1.21
6 | COC(=O)[C@@]1(Cc2ccccc2)[C@H]2c3cc(C(=O)N(C)C)n(CCF)c3C[C@H]2CN1C(=O)c1ccccc1 | -0.81 (inactive) | 0.873 | 1.54 (inactive) | 0.322 (inactive) | 0.484 (inactive) | 0.544 (inactive) | -0.546 | 0.148 (inactive) | -1.73 (inactive) | -1.89
7 | CCCCCCc1nc(-c2ccc(OC)nc2)c(C)c2c1[Si](C(C)C)(C(C)C)OC2 | 0.579 (inactive) | -0.115 | 1.74 (inactive) | -0.0075 (inactive) | 0.974 (inactive) | -0.349 (inactive) | 1.34 | -1.98 (inactive) | -0.117 (inactive) | -2.71
8 | COc1ccc(C(=O)Nc2ccc(CN3C(=O)[C@@]4(O[C@@H](CC(=O)N(CCO)Cc5ccccc5)[C@H]([Si](C)(C)c5ccc(OC)cc5)[C@H]4C)c4ccccc43)cc2)cc1 | 1.73 (inactive) | -0.115 | 16.6 (active) | 2.82 (inactive) | 0.467 (inactive) | -0.236 (inactive) | 1.21 | 1.06 (inactive) | 1.39 (inactive) | 2.59
9 | C[C@]12C(=O)N(CCO)[C@@H]3C(=O)N(c4ccc(Cl)cc4)CC=CC31O[C@@H]1/C=C\CCCOC(=O)C12 (stereo not given in full) | -0.295 (inactive) | 0.161 | 0.505 (inactive) | 0.176 (inactive) | 0.228 (inactive) | 0.359 (inactive) | -0.362 | 1.96 (inactive) | -0.22 (inactive) | 2.65
10 | COC(=O)C(CC#Cc1ccc2c(c1)[C@]1(C(=O)N2)[C@H](c2ccccc2OCCO)N2[C@H](c3ccccc3)[C@H](c3ccccc3)OC(=O)[C@H]2[C@@H]1C(=O)N1CCN(c2ncccn2)CC1)C(=O)OC | -0.577 (inactive) | -0.0984 | 3.02 (inactive) | 1.49 (inactive) | 0.928 (inactive) | 0.565 (inactive) | -0.512 | 0.803 (inactive) | 0.849 (inactive) | 2.23
11 | COCCOC(=O)N1C(=O)[C@@]2(c3ccccc31)[C@H](C(=O)Nc1nc3ccccc3s1)[C@H]1C(=O)O[C@H](c3ccccc3)[C@H](c3ccccc3)N1[C@@H]2c1ccccc1OCCO | 0.253 (inactive) | 0.941 | 4.98 (inactive) | 2.57 (inactive) | 0.0618 (inactive) | 1.95 (inactive) | -0.0149 | 1.91 (inactive) | -0.601 (inactive) | 1.17
12 | COC(=O)[C@@]1(Cc2ccc(F)cc2)[C@@H]2C(=CC(=O)[C@H]2CC(=O)C(=O)N2CCCC2)CN1C(=O)c1ccccc1 | -1.18 (inactive) | 1.45 | 3.94 (inactive) | -0.607 (inactive) | -2.12 (inactive) | -1.03 (inactive) | 1.84 | -3.72 (inactive) | -5.14 (inactive) | -4.38
13 | [N-]=[N+]=Nc1ccccc1C[C@@]1(C(=O)NCc2ccccc2)N=C(c2ccc(OCCCO)cc2)O[C@@H]1c1ccccc1 | 0.0295 (inactive) | 1.43 | 27.6 (active) | 17.3 (active) | 1.4 (inactive) | 2.09 (inactive) | 0.308 | -1.67 (inactive) | -0.0758 (inactive) | -1.1
14 | COCCCNC(=O)[C@@]1(Cc2ccccc2I)c2ccccc2C(=O)N(Cc2ccccc2C(F)(F)F)[C@H]1c1ccc(CO)cc1 | -0.506 (inactive) | -0.142 | 3.42 (inactive) | 1.31 (inactive) | 2.09 (inactive) | 0.866 (inactive) | -0.55 | 0.227 (inactive) | -1.01 (inactive) | -1.42
15 | [N-]=[N+]=NCc1ccccc1[C@H]1OC(c2ccc(OCCCO)cc2)=N[C@@]1(Cc1ccccc1N=[N+]=[N-])C(=O)O | -1.17 (inactive) | 0.479 | 22.2 (active) | 3.83 (inactive) | 0.0591 (inactive) | 0.395 (inactive) | -0.314 | 0.831 (inactive) | 0.982 (inactive) | 1.51
16 | O=C1O[C@@H](c2ccccc2)[C@@H](c2ccccc2)N2[C@@H](c3ccc(OCCO)cc3)[C@]3(C(=O)Nc4ccc(C#CC5=CCCCC5)cc43)[C@@H](C(=O)Nc3nc4ccccc4s3)[C@H]12 | -0.558 (inactive) | -0.0857 | 1.88 (inactive) | 2.03 (inactive) | 1.92 (inactive) | 2.11 (inactive) | -0.579 | 1.01 (inactive) | -0.188 (inactive) | 0.0226
17 | [N-]=[N+]=NCc1ccccc1C[C@@]1(C(N)=O)N=C(c2ccc(OCCCO)cc2)O[C@@H]1c1ccccc1N=[N+]=[N-] | -1.04 (inactive) | 0.045 | 32.4 (active) | 31.4 (active) | 1.81 (inactive) | 2.31 (inactive) | -0.441 | 0.0502 (inactive) | -0.393 (inactive) | -1.89
